PubChem BioAssay (NCATS)
Records with an inconclusive call do not appear. Activity calls are given as the source filed them. Calls come from the whole dose curve; as a rule, active = well fitted curve in the direction sought with a large enough effect; inconclusive = small, poorly fitted or top-dose-only effect, or another doubt; inactive = no such curve, though single readings can be large; an effect the other way counts as inactive or inconclusive.

Assays:
[1] = target: Cellular tumor antigen p53 (Homo sapiens) (UniProt P04637); assay: Primary qHTS for small molecule compounds that upregulate eGFP-tagged delta133p53alpha (in N-terminal) cells. (AID 2060322); details: NCI-H358 eGFP-delta133p53alpha fluorescence, 24 h; activation: stronger effect = higher value;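 note: series mostly up to about 56 µM; 0% = DMSO vehicle and 100% = reference activator; nearly all actives have a fitted effect of over 75% in size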
Chain of Cellular tumor antigen p53 (Homo sapiens) (P04637 whole entry, looked up): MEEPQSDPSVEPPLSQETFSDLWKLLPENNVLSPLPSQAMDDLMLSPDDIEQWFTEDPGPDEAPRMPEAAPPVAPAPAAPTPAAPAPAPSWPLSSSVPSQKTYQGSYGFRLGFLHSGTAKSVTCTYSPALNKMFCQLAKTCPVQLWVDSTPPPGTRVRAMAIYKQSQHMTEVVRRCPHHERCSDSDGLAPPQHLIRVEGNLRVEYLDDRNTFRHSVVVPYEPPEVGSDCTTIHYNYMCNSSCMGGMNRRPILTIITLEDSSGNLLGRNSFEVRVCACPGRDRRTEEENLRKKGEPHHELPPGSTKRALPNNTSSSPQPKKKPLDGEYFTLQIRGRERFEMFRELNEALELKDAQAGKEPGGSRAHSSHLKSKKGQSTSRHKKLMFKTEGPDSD
Outline: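 NCI-H358 cells pre-induced 24 h with 10 ng/ml doxycycline to express N-terminal eGFP-delta133p53alpha, then dosed 24 h at 37C without doxycycline; fixed, Hoechst-stained, GFP intensity by laser scanning cytometry, normalized to DMSO (0%) and 57.5 uM 5-azacytidine (100%).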

[2] = target: Aldehyde dehydrogenase, mitochondrial (Homo sapiens) (UniProt P05091); assay: qHTS for Inhibitors of the Aldehyde Dehydrogenase Family (ALDH2) Primary screen (AID 2061308);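 note: plate controls were vehicle for no effect and reference inhibitor for full effect; nearly all actives have a fitted effect of over 55% in size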
[3] = target: Retinaldehyde dehydrogenase 3 (Homo sapiens) (UniProt P47895); assay: qHTS for Inhibitors of the Aldehyde Dehydrogenase Family (ALDH1A3) Primary screen (AID 2061315);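 note: plate controls were DMSO vehicle for no effect and reference inhibitor for full effect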

CC(C)CCC(=O)CC1c2ccccc2C(=O)N1c1ccc2ccc(Cl)nc2n1 (stereo unspecified)
inactive: activation [1] 0.477% | Potency [2] | Potency [3]

CN[C@H](CC(C)C)C(=O)N[C@H]1C(=O)N[C@@H](CC(N)=O)C(=O)N[C@H]2C(=O)N[C@H]3C(=O)N[C@H](C(=O)N[C@H](C(=O)O)c4cc(O)cc(O)c4-c4cc3ccc4O)[C@H](O[C@H]3C[C@](C)(N)[C@@H](O)[C@H](C)O3)c3ccc(c(Cl)c3)Oc3cc2cc(c3O[C@@H]2O[C@H](CO)[C@@H](O)[C@H](O)[C@H]2O[C@H]2C[C@](C)(NCc3ccc(-c4ccc(Cl)cc4)cc3)[C@@H](O)[C@H](C)O2)Oc2ccc(cc2Cl)[C@H]1O
inactive: activation [1] 27% | Potency [2] | Potency [3]

CC12CCC3C(C)(C)C(O)CCC3(C)C1Cc1c(oc(C(=O)O)cc1=O)O2 (stereo unspecified)
inactive: activation [1] -9.92% | Potency [2] | Potency [3]

COc1ccc(CNC(=O)c2sc3nc(C)cc(C)c3c2N)cc1
inactive: activation [1] -8.11% | Potency [2] | Potency [3]

CC1OC(OC2C(OC3C(O[C@H]4CC[C@@]5(C)C(CC[C@]6(C)C5C(=O)CC5=C7CC(C)(C)CC(O)[C@]7(C)CC[C@]56C)C4(C)C)OC(C(=O)O)C(O)C3O)OCC(O)C2O)C(O)C(O)C1O (stereo partly specified)
inactive: activation [1] -11.5% | Potency [2] | Potency [3]

CC(=O)NCc1cccc(OC[C@@H](O)CNCCc2ccc(NS(=O)(=O)c3ccccc3)cc2)c1
inactive: activation [1] 8.93% | Potency [2] | Potency [3]

CC1=C(c2ccc(NC(=O)c3c(F)cccc3F)cc2)CN(c2nccs2)CC1
inactive: activation [1] 21.7% | Potency [2] | Potency [3]

C=C[C@H]1[C@H](O[C@@H]2O[C@H](CO)[C@@H](O)[C@H](O)[C@H]2O)OC=C(C(=O)OC)[C@H]1C/C=C(/C=O)[C@@H]1C(C(=O)OC)=CO[C@@H](O[C@@H]2O[C@H](CO)[C@@H](O)[C@H](O)[C@H]2O)[C@@H]1C=C
inactive: activation [1] -22.1% | Potency [2] | Potency [3]

C/C=C/C=C/C(=O)OC1CC/C=C/C(O)C(O)C(CCC)OC1=O (stereo unspecified)
inactive: activation [1] -12.2% | Potency [2] | Potency [3]

O=C(O[C@@H]1O[C@H](CO)[C@@H](O)[C@H](O)[C@H]1O)c1ccccc1
inactive: activation [1] -9.82% | Potency [2] | Potency [3]

Cc1ccc(F)cc1S(=O)(=O)N[C@@H]1CCN(Cc2ccc(OC(C)C)cc2)C1
inactive: activation [1] -2.39% | Potency [2] | Potency [3]

CC1(C)CC23[C@@H]4CC(=O)[C@@H]2COC(=O)[C@@H]3CC[C@H]41
inactive: activation [1] -5.36% | Potency [2] | Potency [3]

O=C(Cc1ccc(Cl)cc1)Nc1cnccc1C(=O)O
inactive: activation [1] -12.3% | Potency [2] | Potency [3]

C=C1CC[C@H]2[C@@](C)(CCC(O)[C@@]2(C)CO)[C@@H]1/C=C/C(=C\C(=O)O)C(=O)O (stereo partly specified)
inactive: activation [1] -2.29% | Potency [2] | Potency [3]

CCC(C)/C=C(C)/C=C/C1=CC2=C(Cl)C(=O)C(C)(OC(C)=O)C(=O)C2=CN1CCCC(=O)O (stereo unspecified)
inactive: activation [1] 0.763% | Potency [2] | Potency [3]

CC(C)[C@H]1CC[C@@]2(O)COC(=O)[C@H]2[C@@H]1/C=C(\CO)C(=O)O
inactive: activation [1] -2.29% | Potency [2] | Potency [3]

NC[C@@H]1O[C@@H](O[C@@H]2[C@@H](O[C@@H]3O[C@H](CO)[C@@H](O)[C@H]3O)[C@H](O)[C@@H](N)C[C@H]2N)[C@@H](N)[C@H](O)[C@H]1O
inactive: activation [1] -0.893% | activity change, negative = inhibition [2] -0.412% [at 11.2 µM] | activity change, negative = inhibition [3] -9.15% [at 11.2 µM]

C=C[C@]1(C)C[C@H](O)[C@H]2C(=C)C(=O)O[C@@H]2[C@H]1C(=C)CO
inactive: activation [1] 17.9% | Potency [2] | Potency [3]

C[C@@]12C(=O)N(c3ccc(C(=O)Nc4cccc5cccnc45)cc3)C(=O)[C@@H]1[C@@H]1C=C[C@H]2C1
inactive: activation [1] 18.3% | Potency [2] | Potency [3]

CC1(C)CCC2(C(=O)O)C(O)CC3(C)C(=CCC4C5(C)CCC(OC6OC(CO)C(O)C(O)C6OC6OC(CO)C(O)C(O)C6OC6OCC(O)(CO)C6O)C(C)(C)C5CCC43C)C2C1 (stereo unspecified)
inactive: activation [1] -18.3% | Potency [2] | Potency [3]

Nc1nc2c(c(=O)[nH]1)C[C@@H](CCc1ccc(C(=O)N[C@@H](CCC(=O)O)C(=O)O)cc1)CN2
inactive: activation [1] 8.33% | Potency [2] | Potency [3]

C[C@]1(OC(=O)/C=C/c2ccc(O)cc2)C[C@@H](O)[C@]2(O)C=CO[C@@H](O[C@@H]3O[C@H](CO)[C@@H](O)[C@H](O)[C@H]3O)C12 (stereo partly specified)
inactive: activation [1] 3.57% | Potency [2] | Potency [3]
